Targets with a hit are over-represented here; the source holds about 6,500 in all. About 2% of all pairs of compound and target were hits.
Each target was assayed with COC(=O)C#Cc1ccccc1 [methyl 3-phenylpropiolate] (assay: log2 ratio of iodoacetamide-alkyne labeling of the cysteine site, DMSO over compound (competition); higher = stronger covalent engagement of the cysteine by the compound, active = 1 or more). Conditions: 500 µM; treatment time 1 h; system: HEK293T cell lysate.
In short: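 HEK293T lysate (2 mg/mL) was treated with DMSO or electrophile (500 µM, 1 h, ambient temperature), then iodoacetamide alkyne (1 h), clicked to sCIP-TMT reagents, pooled, trypsin-digested overnight at 37 °C, streptavidin-enriched and acid-eluted. Peptides were run on Orbitrap Eclipse LC-MS/MS with FAIMS and quantified in FragPipe. The log2 competition ratio per cysteine is mean control-channel over mean compound-channel reporter intensity. Duplicate channels and three replicates were used, and cysteines quantified in only one replicate were excluded.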

Sequence of UniProt Q5T4S7 (Q5T4S7 whole entry, looked up): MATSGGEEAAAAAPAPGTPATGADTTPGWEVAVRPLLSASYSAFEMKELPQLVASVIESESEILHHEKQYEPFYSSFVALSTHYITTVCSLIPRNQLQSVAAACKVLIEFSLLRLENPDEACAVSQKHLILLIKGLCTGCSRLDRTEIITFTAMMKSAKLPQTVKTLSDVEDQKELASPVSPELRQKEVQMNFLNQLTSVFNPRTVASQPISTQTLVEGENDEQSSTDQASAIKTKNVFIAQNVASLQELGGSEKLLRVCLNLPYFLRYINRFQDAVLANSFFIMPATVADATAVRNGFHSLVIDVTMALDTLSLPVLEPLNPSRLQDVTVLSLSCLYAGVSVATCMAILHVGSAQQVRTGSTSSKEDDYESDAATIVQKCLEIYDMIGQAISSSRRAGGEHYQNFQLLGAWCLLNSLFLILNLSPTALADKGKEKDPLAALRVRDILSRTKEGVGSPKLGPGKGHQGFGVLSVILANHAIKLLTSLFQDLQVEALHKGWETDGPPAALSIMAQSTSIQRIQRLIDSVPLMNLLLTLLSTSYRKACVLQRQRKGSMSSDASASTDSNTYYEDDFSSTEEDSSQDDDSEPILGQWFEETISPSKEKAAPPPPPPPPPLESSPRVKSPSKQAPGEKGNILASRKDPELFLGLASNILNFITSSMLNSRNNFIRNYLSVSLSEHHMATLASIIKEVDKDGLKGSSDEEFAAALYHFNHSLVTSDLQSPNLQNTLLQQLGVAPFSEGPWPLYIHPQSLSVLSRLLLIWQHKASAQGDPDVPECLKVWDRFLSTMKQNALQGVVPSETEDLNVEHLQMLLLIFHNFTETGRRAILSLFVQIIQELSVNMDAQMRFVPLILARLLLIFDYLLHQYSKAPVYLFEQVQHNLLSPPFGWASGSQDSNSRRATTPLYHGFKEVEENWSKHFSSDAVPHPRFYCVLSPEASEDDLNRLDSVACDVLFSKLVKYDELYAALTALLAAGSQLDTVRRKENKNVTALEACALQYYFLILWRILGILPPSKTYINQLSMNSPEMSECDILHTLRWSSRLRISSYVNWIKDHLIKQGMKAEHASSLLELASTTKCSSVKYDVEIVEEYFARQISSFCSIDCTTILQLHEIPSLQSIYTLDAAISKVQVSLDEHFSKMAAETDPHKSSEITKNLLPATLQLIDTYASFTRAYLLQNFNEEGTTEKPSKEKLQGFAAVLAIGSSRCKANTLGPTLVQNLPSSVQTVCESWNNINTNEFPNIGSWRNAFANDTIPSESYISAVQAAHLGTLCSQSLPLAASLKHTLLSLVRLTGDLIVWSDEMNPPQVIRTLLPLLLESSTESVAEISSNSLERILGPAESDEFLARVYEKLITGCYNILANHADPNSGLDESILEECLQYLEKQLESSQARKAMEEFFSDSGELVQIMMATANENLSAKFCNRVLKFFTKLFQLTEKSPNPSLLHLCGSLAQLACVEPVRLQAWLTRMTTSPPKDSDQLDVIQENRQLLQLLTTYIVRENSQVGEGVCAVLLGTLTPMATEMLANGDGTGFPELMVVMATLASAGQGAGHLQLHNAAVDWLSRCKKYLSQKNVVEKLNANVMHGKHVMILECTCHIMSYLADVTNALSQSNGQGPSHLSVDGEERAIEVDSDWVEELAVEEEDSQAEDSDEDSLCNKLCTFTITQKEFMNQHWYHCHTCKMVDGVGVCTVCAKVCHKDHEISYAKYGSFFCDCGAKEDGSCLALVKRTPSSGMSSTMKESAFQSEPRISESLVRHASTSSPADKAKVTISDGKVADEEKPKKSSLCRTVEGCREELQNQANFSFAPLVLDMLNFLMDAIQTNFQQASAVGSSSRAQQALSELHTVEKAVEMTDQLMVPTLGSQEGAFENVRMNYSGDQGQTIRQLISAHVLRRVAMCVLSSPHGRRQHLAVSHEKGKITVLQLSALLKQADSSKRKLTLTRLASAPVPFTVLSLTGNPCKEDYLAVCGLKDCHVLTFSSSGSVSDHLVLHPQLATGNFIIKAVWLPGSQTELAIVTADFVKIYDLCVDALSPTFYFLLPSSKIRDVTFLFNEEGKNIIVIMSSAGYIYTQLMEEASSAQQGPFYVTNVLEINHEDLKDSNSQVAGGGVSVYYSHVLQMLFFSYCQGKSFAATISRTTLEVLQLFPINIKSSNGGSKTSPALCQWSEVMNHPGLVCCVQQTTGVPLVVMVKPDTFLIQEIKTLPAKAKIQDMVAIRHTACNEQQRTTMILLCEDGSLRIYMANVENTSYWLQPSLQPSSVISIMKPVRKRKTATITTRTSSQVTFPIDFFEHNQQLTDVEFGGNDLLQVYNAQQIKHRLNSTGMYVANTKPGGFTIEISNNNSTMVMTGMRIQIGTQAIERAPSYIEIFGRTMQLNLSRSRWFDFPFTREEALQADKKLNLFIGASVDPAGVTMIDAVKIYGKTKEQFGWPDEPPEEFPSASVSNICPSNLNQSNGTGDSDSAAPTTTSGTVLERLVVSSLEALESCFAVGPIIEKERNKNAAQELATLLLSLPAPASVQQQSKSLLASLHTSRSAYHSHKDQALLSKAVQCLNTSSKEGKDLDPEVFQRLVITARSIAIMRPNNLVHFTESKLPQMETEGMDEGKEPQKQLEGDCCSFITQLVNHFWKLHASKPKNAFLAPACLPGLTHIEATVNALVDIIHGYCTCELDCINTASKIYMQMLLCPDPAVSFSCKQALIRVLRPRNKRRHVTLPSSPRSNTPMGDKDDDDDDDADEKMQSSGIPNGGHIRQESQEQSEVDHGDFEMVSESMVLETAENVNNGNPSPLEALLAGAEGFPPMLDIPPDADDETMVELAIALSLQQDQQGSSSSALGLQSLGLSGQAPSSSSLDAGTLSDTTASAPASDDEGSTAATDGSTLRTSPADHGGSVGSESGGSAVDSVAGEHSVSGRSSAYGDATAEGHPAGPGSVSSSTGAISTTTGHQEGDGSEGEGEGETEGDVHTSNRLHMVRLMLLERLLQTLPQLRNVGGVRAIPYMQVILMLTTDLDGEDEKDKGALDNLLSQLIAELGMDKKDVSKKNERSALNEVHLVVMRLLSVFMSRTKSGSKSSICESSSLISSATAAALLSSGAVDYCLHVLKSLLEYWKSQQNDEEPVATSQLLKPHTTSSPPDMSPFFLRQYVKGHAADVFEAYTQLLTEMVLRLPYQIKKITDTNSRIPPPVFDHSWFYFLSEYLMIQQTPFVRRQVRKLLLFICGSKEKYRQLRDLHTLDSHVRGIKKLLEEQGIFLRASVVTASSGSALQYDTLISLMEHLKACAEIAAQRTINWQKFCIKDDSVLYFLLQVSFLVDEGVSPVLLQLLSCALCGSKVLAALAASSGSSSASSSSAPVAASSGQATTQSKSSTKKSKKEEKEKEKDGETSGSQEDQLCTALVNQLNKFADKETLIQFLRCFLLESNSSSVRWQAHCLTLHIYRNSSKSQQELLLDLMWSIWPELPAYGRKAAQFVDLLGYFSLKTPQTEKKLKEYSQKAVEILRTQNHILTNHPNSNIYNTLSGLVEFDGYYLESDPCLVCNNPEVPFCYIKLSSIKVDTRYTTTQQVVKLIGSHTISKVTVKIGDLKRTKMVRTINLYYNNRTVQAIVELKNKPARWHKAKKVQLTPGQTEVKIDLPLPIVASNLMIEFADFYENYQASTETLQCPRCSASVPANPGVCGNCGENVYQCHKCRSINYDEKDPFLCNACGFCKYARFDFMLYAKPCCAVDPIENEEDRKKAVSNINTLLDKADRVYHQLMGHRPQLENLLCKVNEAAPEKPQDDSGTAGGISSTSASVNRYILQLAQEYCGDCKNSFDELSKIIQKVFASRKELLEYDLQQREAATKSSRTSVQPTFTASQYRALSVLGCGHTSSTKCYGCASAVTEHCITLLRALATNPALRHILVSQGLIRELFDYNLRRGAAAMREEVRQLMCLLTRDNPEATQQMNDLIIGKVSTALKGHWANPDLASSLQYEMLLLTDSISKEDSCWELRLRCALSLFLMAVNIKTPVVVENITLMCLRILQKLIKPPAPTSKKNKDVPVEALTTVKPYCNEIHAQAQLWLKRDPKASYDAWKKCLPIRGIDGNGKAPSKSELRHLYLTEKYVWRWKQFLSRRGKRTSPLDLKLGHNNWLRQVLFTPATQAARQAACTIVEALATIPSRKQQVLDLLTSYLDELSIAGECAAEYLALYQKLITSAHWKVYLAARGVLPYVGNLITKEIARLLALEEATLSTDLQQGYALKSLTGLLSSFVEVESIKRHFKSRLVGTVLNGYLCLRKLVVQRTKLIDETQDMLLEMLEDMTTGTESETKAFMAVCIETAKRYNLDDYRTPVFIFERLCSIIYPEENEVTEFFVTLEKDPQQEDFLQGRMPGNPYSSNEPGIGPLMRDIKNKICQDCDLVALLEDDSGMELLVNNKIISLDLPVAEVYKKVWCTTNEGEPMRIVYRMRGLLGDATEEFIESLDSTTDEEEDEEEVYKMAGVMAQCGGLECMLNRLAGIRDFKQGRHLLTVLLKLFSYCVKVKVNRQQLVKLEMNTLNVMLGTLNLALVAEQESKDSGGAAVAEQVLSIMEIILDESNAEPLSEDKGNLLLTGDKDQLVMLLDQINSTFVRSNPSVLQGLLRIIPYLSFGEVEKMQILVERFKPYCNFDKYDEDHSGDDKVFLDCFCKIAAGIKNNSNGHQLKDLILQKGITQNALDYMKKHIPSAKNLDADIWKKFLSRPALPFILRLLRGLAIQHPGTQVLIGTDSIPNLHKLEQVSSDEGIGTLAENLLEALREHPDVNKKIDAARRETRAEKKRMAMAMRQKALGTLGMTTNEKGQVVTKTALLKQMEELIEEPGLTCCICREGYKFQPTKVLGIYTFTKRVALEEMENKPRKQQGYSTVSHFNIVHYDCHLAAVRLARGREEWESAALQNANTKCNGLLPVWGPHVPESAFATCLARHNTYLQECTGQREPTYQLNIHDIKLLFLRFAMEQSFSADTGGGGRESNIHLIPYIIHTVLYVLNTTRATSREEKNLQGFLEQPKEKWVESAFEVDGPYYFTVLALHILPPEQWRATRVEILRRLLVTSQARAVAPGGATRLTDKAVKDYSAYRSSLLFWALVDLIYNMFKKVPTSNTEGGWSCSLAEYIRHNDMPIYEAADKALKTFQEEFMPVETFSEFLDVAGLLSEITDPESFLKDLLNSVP

log2 ratio of iodoacetamide-alkyne labeling, inactive:
WDR19 C1332 (UniProt Q8NEZ3) 0.441
SMC5 C726 (UniProt Q8IY18) 0.249
PDLIM5 C446 (UniProt Q96HC4) 0.0755
MYBBP1A C1031 (UniProt Q9BQG0) 0.225
UniProt Q99590_C478 0.396
MYBBP1A C942 (UniProt Q9BQG0) 0.523
PDLIM5 C449 (UniProt Q96HC4) 0.0755
UniProt Q8NBJ5_C412 0.133
LARP1 C502 (UniProt Q6PKG0) 0.269
GRWD1 C299 (UniProt Q9BQ67) 0.364
CISD2 C92 (UniProt Q8N5K1) 0.0262
NIPBL C1876 (UniProt Q6KC79) 0.17
HIST2H3A C111 (UniProt Q71DI3) 0.0441
PNPLA6 C409 (UniProt Q8IY17) 0.4
MAP1S C841 (UniProt Q66K74) 0.464
UniProt Q7LBC6_C1451 0.513
TET2 C332 (UniProt Q6N021) 0.594
KHSRP C296 (UniProt Q92945) 0.00483
SECISBP2L C544 (UniProt Q93073) 0.341
EXOC6 C28 (UniProt Q8TAG9) 0.489
HEATR3 C173 (UniProt Q7Z4Q2) 0.137
DHX37 C1026 (UniProt Q8IY37) 0.317
PHF10 C134 (UniProt Q8WUB8) 0.0674
RDH13 C30 (UniProt Q8NBN7) 0.116
UniProt Q8NFC6_C686 0.47
IRF2BP2 C40 (UniProt Q7Z5L9) 0.276
UniProt Q8WU20_C415 0.241
UBR4 C1450 (UniProt Q5T4S7) 0.138

log2 ratio of iodoacetamide-alkyne labeling, active:
CCT7 C29 (UniProt Q99832) 1.51
UniProt Q8IX01_C656 2.27
TXNDC17 C43 (UniProt Q9BRA2) 1.34
CCDC117 C81 (UniProt Q8IWD4) 1.66
LUZP1 C594 (UniProt Q86V48) 1.19
LUZP1 C969 (UniProt Q86V48) 1.01
ISCA2 C146 (UniProt Q86U28) 1.59
